This is an account of results in PubChem BioAssay (NCI).

Each structure is given as a SMILES string. This is part of a sample that, as a whole, favours compounds with a hit. Of some 79,000 tested, about 15% had one in any assay. A number with no mark means an inactive call. Activity calls are given as the source filed them. No stated cut-off is given here; in the data, active means growth inhibition above about 70%; inactive means the rest.

The nature of test [1]: NCI Yeast Anticancer Drug Screen. Data for the rad50 strain (AID 155).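 Further: 0% = growth of vehicle-only cultures of the same strain.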 As to conditions: S. cerevisiae rad50 strain growth inhibition; at 50.0 µM; stronger effect = higher value. The procedure, abridged:
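Growth of the mutant yeast was measured after compound exposure and referenced to vehicle-treated cultures.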

The nature of test [2]: NCI Yeast Anticancer Drug Screen. Data for the mec2-1 strain (AID 157). Conditions: S. cerevisiae mec2-1 strain, at 50.0 µM, stronger effect = higher value. The procedure, abridged:
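Strain: mec2-1 (DNA repair/cell cycle alteration). Compound exposure, then growth measured; inhibition expressed relative to vehicle.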

Test [3] in a line: NCI Yeast Anticancer Drug Screen. Data for the sgs1 mgt1 strain (AID 161).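 Further: 0% = growth of cultures given vehicle only.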 Conditions: S. cerevisiae sgs1 mgt1 strain, at 50.0 µM, stronger effect = higher value. The procedure, abridged:
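Mutant yeast exposed to compound; growth scored against vehicle-only wells.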

A short description of test [4]: NCI Yeast Anticancer Drug Screen. Data for the cln2 rad14 strain (AID 165).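 Further: 0% = growth equal to vehicle treated cultures.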 As to conditions: S. cerevisiae cln2 rad14 strain, at 50.0 µM, stronger effect = higher value. The procedure, abridged: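 Compounds are applied to the cln2 rad14 yeast strain, and growth is then compared with that of vehicle-treated cultures to give inhibition.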
Test [5] is described as follows: NCI Yeast Anticancer Drug Screen. Data for the bub3 strain (AID 167). Conditions: S. cerevisiae bub3 mutant strain, at 50.0 µM, stronger effect = higher value. The procedure, abridged:
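Whole-cell yeast assay. The mutant strain was incubated with compounds, and growth inhibition was determined by comparison with vehicle-treated cells.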

Test [6] is described as follows: NCI Yeast Anticancer Drug Screen. Data for the mlh1 rad18 strain (AID 175). Conditions: S. cerevisiae mlh1 rad18 strain growth inhibition; at 50.0 µM; stronger effect = higher value. The procedure, abridged:
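Read-out is yeast growth inhibition, calculated against vehicle-only controls. The compound was applied to a strain engineered with DNA damage repair alterations.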

With `NC(=O)Cc1nc(O)cc(=O)[nH]1`, the growth inhibition in test [1] was -8.45%; in test [2], -9.1%; in test [3], -8.3%; in test [4], -13.1%; in test [5], -1.9%; in test [6], -2.15%.
Turning to `O=C(Cc1ccccc1)Nc1cccc2ccccc12`, the growth inhibition is 6.15% in test [1]; 1.7% in test [2]; 0.8% in test [3]; 1% in test [4]; 22.9% in test [5]; 0.9% in test [6].
As to `O=C(Cc1n[nH]c(=S)nc1CC(=O)c1ccccc1)c1ccccc1`, the growth inhibition in test [1] was -2.05%; in test [2] it was 0.85%; in test [3] it was 5.2%; in test [4], -17.5%; in test [5], -27.9%; in test [6], 7.4%.
Turning to `O=C(O)CNC(=O)CNC(=O)CNC(=O)CNC(=O)CNC(=O)OCc1ccccc1`, the growth inhibition was 38.2% in test [1]; -0.25% in test [2]; 15.2% in test [3]; 28.1% in test [4]; -0.95% in test [5]; 17.4% in test [6].
Consider `COc1ccc(OC)c2c(C(C)=O)cccc12`, for which the growth inhibition in test [1] was -35%; in test [2], -42.1%; in test [3] it was -4.2%; in test [4] it was -12.8%; in test [5] it was -17.2%; in test [6] it was -21.7%.
For the compound `CCC(C(=O)NC1c2ccccc2Oc2ccccc21)c1ccccc1` (stereo unspecified), the growth inhibition in test [1] is -0.85%; in test [2], -9.85%; in test [3], 0.55%; in test [4], -12.4%; in test [5], 4.5%; in test [6], -2.5%.
As to `[N-]=[N+]=Nc1ccccc1-c1ccccc1[N+](=O)[O-]`, the growth inhibition was 35% in test [1]; -6.3% in test [2]; 40.3% in test [3]; 0.4% in test [4]; -6.4% in test [5]; 28.6% in test [6].
With `O=C(Nc1ccccc1F)OCCCl`, the growth inhibition in test [1] was 11.8%; in test [2] it was -23.6%; in test [3] it was 6.55%; in test [4], 1.45%; in test [5], 3.55%; in test [6], 4.4%.
As for `C=C1CN=C(Nc2ccc(Cl)cc2)S1`, the growth inhibition in test [1] is -11.1%; in test [2], 18.1%; in test [3] it was -14.8%; in test [4], 17.2%; in test [5] it was 11.5%; in test [6], -13.7%.
Turning to `Cc1nc2[nH]cc(-c3ccccc3)c2c(=N)n1-c1ccc(F)cc1`, the growth inhibition was -7.45% in test [1]; 0.8% in test [2]; -11.2% in test [3]; -23.1% in test [4]; -7.6% in test [5]; 0.55% in test [6].
Turning to `O=C(c1ccccc1)C(c1ccccc1)(c1ccccc1)c1ccccc1`, the growth inhibition in test [1] was -4.1%; in test [2] it was 6.2%; in test [3], -17.3%; in test [4] it was -30%; in test [5], -10.2%; in test [6], 24.1%.
As for `CC(C)=NOC(C)C(=O)O` (stereo unspecified), the growth inhibition is -11.9% in test [1]; 18.2% in test [2]; -24.4% in test [3]; 10.2% in test [4]; -0.9% in test [5]; -3.15% in test [6].
Turning to `CC1=C(C(=O)Nc2ccccc2)C(c2ccccc2)C(C(=O)Nc2ccccc2)=C(C)N1`, the growth inhibition was 4.2% in test [1]; 2.55% in test [2]; 14.5% in test [3]; 18.4% in test [4]; 0.55% in test [5]; 22.4% in test [6].
`N#Cc1c(-c2ccc([N+](=O)[O-])cc2)c(C#N)c(=O)n(NS(=O)(=O)c2ccccc2)c1-c1ccccc1`: the growth inhibition was 7.1% in test [1]; 13.3% in test [2]; -2.45% in test [3]; 4.05% in test [4]; 6.25% in test [5]; 26.4% in test [6].
In the case of `Cc1ccc(N2CCN(c3ccc(C)cc3)C2=C2N(c3ccc(C)cc3)CCN2c2ccc(C)cc2)cc1`, the growth inhibition in test [1] is 78.5% (active); in test [2], 20.4%; in test [3] it was 56.5%; in test [4], 34.1%; in test [5] it was 37.1%; in test [6] it was 19.6%.
Regarding `N#CC(C#N)c1ccc(C(C#N)C#N)cc1`, the growth inhibition in test [1] is -9.15%; in test [2] it was -6.75%; in test [3], 0.25%; in test [4], -16%; in test [5], -12.3%; in test [6] it was -1.55%.
As to `CC1=CC(=O)N(n2c(-c3ccccc3)n[nH]c2=O)C1=O`, the growth inhibition in test [1] is -26.9%; in test [2], -12.9%; in test [3], -4.45%; in test [4] it was 7.95%; in test [5], -13.2%; in test [6] it was 5.3%.
Regarding `CCOC(=C[P+](c1ccccc1)(c1ccccc1)c1ccccc1)OCC`, the growth inhibition in test [1] is -6.5%; in test [2] it was 20.8%; in test [3], 2.35%; in test [4], -9.5%; in test [5] it was -3.6%; in test [6], -36%.
As for `COCC1OCCN1C` (stereo unspecified), the growth inhibition in test [1] was 12.7%; in test [2], 7.75%; in test [3], -10%; in test [4] it was 17.4%; in test [5], 5.65%; in test [6], -32.1%.
For `CN1CC(CN2CCCCCC2)C(O)C(c2ccccc2)C1` (stereo unspecified), the growth inhibition in test [1] was 1.7%; in test [2] it was -7.1%; in test [3], 18%; in test [4], 7.85%; in test [5], -1.5%; in test [6], 27.6%.
With `COc1ccc(/C=C/c2cc(O)cc(OC3OC(CO)C(O)C(O)C3O)c2)cc1O` (stereo unspecified), the growth inhibition is -2.4% in test [1]; 10.5% in test [2]; -5.5% in test [3]; 7.55% in test [4]; 8.7% in test [5]; 10.8% in test [6].
